{
  "source": "PubChem BioAssay AID977611",
  "origin": "cited, not measured here",
  "test": "PubChem AID 977611",
  "settings": "PDB protein-ligand complexes, literature Kd",
  "note": "The whole screen tested about 3,900 compounds, of which about 3,900 (100%) were called active. The limit is not given here; nearly all actives have Kd up to about 4200 µM. So high a share suggests a set chosen from earlier hits. Some of the results follow. Peptide text beside a SMILES is read from it.",
  "data": [
    {"compound": "O[C@@H]1[C@H](O)[C@@H](CO[P+](O)(O)O)O[C@H]1n1cnc2c(NC3CCCC3)ncnc21", "values": [
      {"measurement": "Kd", "setting": "protein: 2'-deoxynucleoside 5'-phosphate N-hydrolase 1, DNPH1 (RCL), PDB entry 4kxl", "value": "0.6 µM (active)"}
    ]},
    {"compound": "CN(C)[C@@H](Cc1cnc[nH]1)C(=O)O", "values": [
      {"measurement": "Kd", "setting": "protein: Histidine-specific methyltransferase EgtD, PDB entry 4pin", "value": "4 µM (active)"},
      {"measurement": "Kd", "setting": "protein: Histidine-specific methyltransferase EgtD, PDB entry 4pio", "value": "2 µM (active)"}
    ]},
    {"compound": "C=C1C/C=C/[C@H](OC)[C@H](OC(N)=O)C(=C)C[C@@H](C)[C@@H](O)[C@@H](OC)C[C@H](C)CC2=C(OC)C(=O)C(C)=C(NC1=O)C2=O", "values": [
      {"measurement": "Kd", "setting": "protein: ATP-DEPENDENT MOLECULAR CHAPERONE HSP82, PDB entry 4as9", "value": "16.3 µM (active)"}
    ]},
    {"compound": "OCc1cn([C@H]2O[C@H](CO)[C@@H](O)[C@H](O)[C@@H]2O)nn1", "values": [
      {"measurement": "Kd", "setting": "protein: Concanavalin-A ConA, PDB entry 4pf5", "value": "3.3 µM (active)"}
    ]},
    {"compound": "CCC(=O)O[C@H](CCOCc1ccccc1)[C@@H](C)[C@H](O)[C@@H](C)CCC(=O)[C@H](C)[C@H](OC(C)=O)[C@H](C)/C=C/N(C)C=O", "values": [
      {"measurement": "Kd", "setting": "protein: Actin, alpha skeletal muscle, PDB entry 4k42", "value": "0.285 µM (active)"}
    ]},
    {"compound": "NC1N=C2NN=C(CC(=O)O)C(=O)C2C(=O)N1", "note": "(configuration not stated)", "values": [
      {"measurement": "Kd", "setting": "protein: Dihydropteroate Synthase, PDB entry 4dai", "value": "0.11 µM (active)"}
    ]},
    {"compound": "O=C1NC(=O)[C@H](Cc2ccccc2)N1", "values": [
      {"measurement": "Kd", "setting": "protein: Mhp1, PDB entry 2JLO", "value": "54 µM (active)"}
    ]},
    {"compound": "O=C1N=C(Cc2cccc(Br)c2)C(=O)N1", "values": [
      {"measurement": "Kd", "setting": "protein: nucleobase-cation-symport-1 family hydantoin transporter Mhp1, PDB entry 4d1c", "value": "2 µM (active)"}
    ]},
    {"compound": "CCCCCCCCC(=O)c1cc(O)c(O)c(O)c1", "values": [
      {"measurement": "Kd", "setting": "protein: Nuclear receptor subfamily 4 group A member 1, PDB entry 4jgv", "value": "0.27 µM (active)"}
    ]},
    {"compound": "C[C@]12CC(=O)[C@H]3[C@@H](CCC4=CC(=O)CC[C@@]43C)[C@@H]1CC[C@@H]2C(=O)CO", "values": [
      {"measurement": "Kd", "setting": "protein: Phospholipase A2 VRV-PL-VIIIa, PDB entry 4qf7", "value": "0.0025 µM (active)"}
    ]},
    {"compound": "H-QQHHLGGAKQAGDV-OH", "values": [
      {"measurement": "Kd", "setting": "protein: FIBRONECTIN-BINDING PROTEIN A, PDB entry 4b60", "value": "3.7 µM (active)"}
    ]},
    {"compound": "H-GALGGAKQAGAV-OH", "values": [
      {"measurement": "Kd", "setting": "protein: Clumping factor A (ClfA), PDB entry 2vr3", "value": "10.5 µM (active)"}
    ]},
    {"compound": "H-KSAVTTVVNP-OH", "values": [
      {"measurement": "Kd", "setting": "protein: Integrin beta-1-binding protein 1, PDB entry 4dx9", "value": "5 µM (active)"}
    ]},
    {"compound": "H-FNYESTGPFTAK-OH", "values": [
      {"measurement": "Kd", "setting": "protein: EH domain-containing protein 1 C-terminal domain, PDB entry 2kfh", "value": "2400 µM (active)"}
    ]},
    {"compound": "H-LESKPYNPFEEEEED-OH", "values": [
      {"measurement": "Kd", "setting": "protein: C-terminal domain of EH domain-containing protein 1, PDB entry 2ksp", "value": "57 µM (active)"}
    ]},
    {"compound": "H-FNYESTNPFTAK-OH", "values": [
      {"measurement": "Kd", "setting": "protein: EH domain-containing protein 1 C-terminal domain, PDB entry 2kff", "value": "245 µM (active)"}
    ]},
    {"compound": "H-FNYESTDPFTAK-OH", "values": [
      {"measurement": "Kd", "setting": "protein: EH domain-containing protein 1 C-terminal domain, PDB entry 2kfg", "value": "1200 µM (active)"}
    ]},
    {"compound": "COC1=CC=C2CC3C4CC5OCOC5CC4CCN3C[C@H]2[C@@H]1OC", "note": "(some centres not stated)", "values": [
      {"measurement": "Kd", "setting": "protein: Putative regulatory protein, PDB entry 3vw2", "value": "17.9 µM (active)"}
    ]},
    {"compound": "Cc1cc2c([nH]1)NC(=O)N([C@@H]1O[C@H](CO)[C@@H](O)[C@H]1O)C2", "values": [
      {"measurement": "Kd", "setting": "protein: NupC family protein CNT-7C8C, PDB entry 4pd8", "value": "0.94 µM (active)"}
    ]},
    {"compound": "CC[C@H](C)[C@H](NC(=O)[C@H](CC(=O)O)NC(=O)[C@@H](N)CC(=O)O)C(=O)N[C@@H](CO[P+](O)(O)O)C(=O)N[C@@H](CC(C)C)C(=O)N[C@@H](CC(C)C)C(=O)N[C@@H](CCCCN)C(=O)O", "values": [
      {"measurement": "Kd", "setting": "protein: human GGA1(Golgi-localizing, ?-adaptin ear homology domain, ARF-interacting) VHS domains, PDB entry 1ujk", "value": "0.27 µM (active)"}
    ]},
    {"compound": "H-DDISLLK-OH", "values": [
      {"measurement": "Kd", "setting": "protein: human GGA1(Golgi-localizing, ?-adaptin ear homology domain, ARF-interacting) VHS domains, PDB entry 1ujj", "value": "0.8 µM (active)"}
    ]},
    {"compound": "Cc1nc2ccccc2c(-c2ccc3c(c2)CCCO3)c1[C@H](OC(C)(C)C)C(=O)O", "values": [
      {"measurement": "Kd", "setting": "protein: Integrase IN CCD (H171T mutant), PDB entry 4tsx", "value": "10.3 µM (active)"}
    ]},
    {"compound": "CN(C)Cc1c[nH]c2c(CCCO)cccc12", "values": [
      {"measurement": "Kd", "setting": "protein: Phospholipase A2 VRV-PL-VIIIa, PDB entry 4qgd", "value": "0.037 µM (active)"}
    ]},
    {"compound": "H-TNLYML-OH", "values": [
      {"measurement": "Kd", "setting": "protein: E. coli UDP-N-acetylglucosamine acyltransferase (LpxA), PDB entry 4j09", "value": "17 µM (active)"}
    ]},
    {"compound": "H-TNEFYA-OH", "values": [
      {"measurement": "Kd", "setting": "protein: the PDZ Tandem of Syntenin 1, PDB entry 1ybo", "value": "160 µM (active)"}
    ]},
    {"compound": "C[C@H](N)C(=O)N[C@@H](CO[P+](O)(O)O)C(=O)N[C@@H](CCC(N)=O)C(=O)N[C@@H](CCC(=O)O)C(=O)N[C@@H](Cc1ccc(O)cc1)C(=O)O", "values": [
      {"measurement": "Kd", "setting": "protein: Mediator of DNA damage checkpoint protein 1(MDC1/NFBD1), PDB entry 2azm", "value": "2.2 µM (active)"}
    ]},
    {"compound": "H-DAEFRA-OH", "values": [
      {"measurement": "Kd", "setting": "protein: 3D6 FAB ANTIBODY, PDB entry 4onf", "value": "0.0012 µM (active)"}
    ]},
    {"compound": "H-TYKFFEQ-OH", "values": [
      {"measurement": "Kd", "setting": "protein: adaptor protein complex 4 (AP-4) mu4 subunit C-terminal domain D190A mutant, PDB entry 4mdr", "value": "40.6 µM (active)"}
    ]},
    {"compound": "Oc1ccc(F)cc1O", "values": [
      {"measurement": "Kd", "setting": "protein: Protocatechuate 3,4-dioxygenase alpha chain 3,4-PCD, PDB entry 4whq", "value": "75 µM (active)"},
      {"measurement": "Kd", "setting": "protein: Protocatechuate 3,4-dioxygenase alpha chain 3,4-PCD, PDB entry 4whr", "value": "75 µM (active)"},
      {"measurement": "Kd", "setting": "protein: Protocatechuate 3,4-dioxygenase alpha chain 3,4-PCD, PDB entry 4whs", "value": "75 µM (active)"}
    ]},
    {"compound": "H-MFAAFDYIA-OH", "values": [
      {"measurement": "Kd", "setting": "protein: 3-phosphoinositide-dependent protein kinase 1 PDK1, PDB entry 4rrv", "value": "0.04 µM (active)"}
    ]},
    {"compound": "CSCC[C@H](NC(=O)[C@@H](N)CC(=O)O)C(=O)N[C@@H](Cc1ccc(O)cc1)C(=O)N[C@@H](C)C(=O)O", "note": "(H-DMYA-OH)", "values": [
      {"measurement": "Kd", "setting": "protein: E3 ubiquitin-protein ligase RNF31 HOIP PUB Domain, PDB entry 4p0b", "value": "0.29 µM (active)"}
    ]},
    {"compound": "Cc1ccc(-c2cc3c(NC([P+](O)(O)O)[P+](O)(O)O)ncnc3s2)cc1", "values": [
      {"measurement": "Kd", "setting": "protein: Farnesyl pyrophosphate synthase, human FPPS, PDB entry 4lpg", "value": "55.6 µM (active)"}
    ]},
    {"compound": "Cc1ccc(-c2cc3c(NC[P+](O)(O)O)ncnc3s2)cc1", "values": [
      {"measurement": "Kd", "setting": "protein: Farnesyl pyrophosphate synthase, human FPPS, PDB entry 4lph", "value": "9.2 µM (active)"}
    ]},
    {"compound": "N#Cc1c(Oc2ccc(F)c(NC(=O)Cc3cccc(C(F)(F)F)c3)c2)ccc2nc(NC(=O)C3CC3)sc12", "values": [
      {"measurement": "Kd", "setting": "protein: Serine/threonine-protein kinase B-raf, PDB entry 4ksp", "value": "0.0016 µM (active)"}
    ]}
  ]
}
